Screening data from PubChem.
p53null 32C tox = kills p53 null cells at the permissive temperature. H1299-neo p53 null cells, ATP luminescence, 24 h, 32C. Potency, µM (top dose mostly 46.1 µM), inactives show at the highest dose activity change, negative = cytotoxicity, actives largely listed as cytotoxic. 55,000 tested, 0.62% active. AID 903;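 note: potency is the fitted concentration of half-maximal effect; 0% = DMSO only and -100% = full killing by 100 µM tamoxifen; nearly all actives have a fitted effect of over 55% in size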
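Luminescent ATP readout gave cell viability of p53-null H1299-neo cells after a 24 h compound exposure at the permissive 32C. Titrations ran up to 46 uM, and AC50s were fitted with the standard Hill equation.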
OvCa metastasis = inhibitors of ovarian cancer cell adhesion and invasion in omental model; 46,000 tested, 0.1% active; Potency, µM (titrated, usually from 45.8 µM), without a hit: at the highest dose activity change, negative = inhibition, usual class: inhibitors; SKOV3ip1-GFP adhesion/invasion on 3D omental model, fluorescence;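 note: potency is the fitted concentration of half-maximal effect; plate controls were DMSO wells for no effect and tomatine positive control wells for full effect; nearly all actives have a fitted effect of over 65% in size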
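qHTS, 4-pt dose (0.36-46 umol/L); SKOV3ip1-GFP, 1,200 cells/well, no FBS; primary omental fibroblast/mesothelial co-culture 48 h pre-grown; 2 h RT + 16 h 37 C; PBS wash, 4% PFA; GFP count 488/509 nm.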
pS6 MEF inh = mTORC1 pathway inhibition measured by phospho-rpS6 | Tsc2-/- p53-/- MEF, phospho-rpS6 immunofluorescence/PI, 24 h | Potency, µM (doses to about 38.3 µM), inactives show at the top dose activity change, negative = inhibition, most hits filed as inhibitors | 44,000 tested, 0.78% active;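 note: potency is the fitted concentration of half-maximal effect; plate controls were DMSO for no effect and rapamycin for full effect; nearly all actives have a fitted effect of over 50% in size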
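Tsc2-/-, p53-/- mouse embryonic fibroblasts (empty-vector line) exposed to compound 24 hrs at 37 C, fixed, immunostained for phospho-rpS6 and counterstained with propidium iodide. Acumen laser scanning gives % positive cells from Alexa 488/PI ratio, thresholded using 7.5 nM rapamycin; PI count gives viability.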
S16 viability = S16 Schwann cell cytotoxicity; Potency, µM (highest dose often 57.5 µM), for inactives: top-dose activity change, negative = cytotoxicity, most hits filed as cytotoxic; 43,000 tested, 0.48% active; S16 Pmp22-F2sN Schwann cells viability, CellTiter-Glo, 24 h; note: potency is the fitted concentration of half-maximal effect; % is set by controls: 0 for no effect and ±100 for the full control effect; nearly all actives have a fitted effect of over 65% in size
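Seed 500-1,000 S16 Pmp22-F2sN cells per well in phenol-red-free DMEM with 10% heat-inactivated FBS; pin-add 23 nL compound; incubate 24 h at 37C; add CellTiter-Glo, wait 15 min protected from light; read luminescence.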
PMP22 txn = modulators of PMP22 gene transcription in S16 Schwann cells. AID 1508649. Potency, µM (doses to about 57.5 µM), for the others: at the highest dose activity change, negative = inhibition, hits mostly inhibitors. S16 Pmp22-F2sN Schwann cells, FLuc/NLuc coincidence luminescence, 24 h. 43,000 tested, 2% active; active = clear falling dose curves in both reporters; inconclusive = both reporters move, but less clearly or upward; inactive = either reporter flat; the % is the NLuc reporter signal; note: potency is the fitted concentration of half-maximal effect; % is set by controls: 0 for no effect and ±100 for the full control effect
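Luminescent read-out of sequential FLuc and NLuc signals from a reporter embedded in the Pmp22 3' UTR of S16 Schwann cells, taken after 24 h compound exposure at 37C; compounds reducing both signals score as inhibitors of expression.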
p53null 39C kill = kills p53 null cells at the nonpermissive temperature; H1299 p53-null (neo) cells, 39C, ATPlite viability, 24 h; 55,000 tested, 0.97% active; Potency, µM (doses to about 46.1 µM), for inactives: top-dose activity, negative = cell killing, actives largely listed as cytotoxic;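 note: potency is the fitted concentration of half-maximal effect; 0% = DMSO only and -100% = full killing by 100 µM tamoxifen; nearly all actives have a fitted effect of over 50% in size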
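Luminescent ATP signal reported cell survival after H1299 lines (neo, p53 null; or p53 A138V) received up to 46 uM compound and 24 hr incubation at 39C.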
NLuc sat counter = inhibits NanoLuc at saturating substrate, PMP22 counter-screen; Potency, µM (top dose mostly 57.5 µM), without a hit: top-dose activity change, negative = inhibition, usual class: inhibitors; shares compounds with PMP22 txn; 690 tested, 4% active; Secreted NLuc enzyme (filtered S16 cell medium), Nano-Glo luminescence; note: potency is the fitted concentration of half-maximal effect; % is set by controls: 0 for no effect and ±100 for the full control effect
NLuc Km counter = NanoLuc inhibition at Km substrate, PMP22 artifact check | shares compounds with PMP22 txn | secreted NLuc enzyme, coelenterazine luminescence, Km conditions | Potency, µM (series often up to 57.5 µM), inactives show at the highest dose activity change, negative = inhibition, hits mostly inhibitors | 690 tested, 5% active | AID 1508639; note: potency is the fitted concentration of half-maximal effect; % is set by controls: 0 for no effect and ±100 for the full control effect
FLuc ctr PMP22 = counter-screen for PMP22 expression modulators: firefly luciferase inhibition. 690 tested, under 10 active. purified P. pyralis FLuc, luminescence, 10 min. Potency, µM (top dose mostly 57.5 µM), for the others: top-dose activity, negative = inhibition, hits mostly inhibitors. AID 1508640. shares compounds with PMP22 txn; note: % of control where 0% means no effect
Target sequence (P08659 whole entry, looked up): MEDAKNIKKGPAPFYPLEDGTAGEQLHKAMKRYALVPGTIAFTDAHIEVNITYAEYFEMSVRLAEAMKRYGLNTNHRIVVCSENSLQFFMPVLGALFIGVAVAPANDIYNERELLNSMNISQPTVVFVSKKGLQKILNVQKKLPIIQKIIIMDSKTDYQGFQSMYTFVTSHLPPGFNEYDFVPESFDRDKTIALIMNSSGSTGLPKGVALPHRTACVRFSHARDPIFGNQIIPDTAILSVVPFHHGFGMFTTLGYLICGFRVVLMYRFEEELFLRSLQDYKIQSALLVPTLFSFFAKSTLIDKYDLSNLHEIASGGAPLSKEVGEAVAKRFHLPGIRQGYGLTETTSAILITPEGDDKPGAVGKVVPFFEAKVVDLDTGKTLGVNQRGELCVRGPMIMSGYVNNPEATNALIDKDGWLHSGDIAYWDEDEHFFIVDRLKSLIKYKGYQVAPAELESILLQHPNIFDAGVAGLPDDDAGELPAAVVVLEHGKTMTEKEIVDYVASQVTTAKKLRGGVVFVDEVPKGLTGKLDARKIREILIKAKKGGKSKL
S16 F2sN tox cnf = confirmation of cytotoxicity in S16 Pmp22-F2sN Schwann cells (luciferase reporters placed in the Pmp22 gene). Potency, µM (doses to about 57.5 µM), for the others: at the highest dose activity change, negative = viability loss, most hits filed as cytotoxic. 690 tested, 7% active. S16 Schwann cells viability, CellTiter-Glo ATP luminescence, 24 h. shares compounds with PMP22 txn; note: potency is the fitted concentration of half-maximal effect; % is set by controls: 0 for no effect and ±100 for the full control effect
PMP22 txn conf = confirmation of modulators of PMP22 gene transcription in S16 cells | shares compounds with PMP22 txn | S16 Schwann cells Pmp22-F2sN, dual luciferase, 24 h | Potency, µM (titrated, usually from 57.5 µM), without a hit: at the top dose activity change, negative = inhibition, most hits filed as inhibitors | 690 tested, 22% active; active = clear falling dose curves in both reporters; inconclusive = both reporters move, but less clearly or upward; inactive = either reporter flat; the % is the FLuc reporter signal; note: potency is the fitted concentration of half-maximal effect
* = called active by the depositor; i = inactive; u = inconclusive; x = no result shown. The list is not random: actives were taken first. Their share in the collection is about 3%. Unless noted, calls come from the whole dose curve; as a rule, active = well fitted curve in the direction sought with a large enough effect; inconclusive = small, poorly fitted or top-dose-only effect, or another doubt; inactive = no such curve, though single readings can be large; an effect the other way counts as inactive or inconclusive.

SMILES | p53null 32C tox | OvCa metastasis | pS6 MEF inh | S16 viability | PMP22 txn | p53null 39C kill | NLuc sat counter | NLuc Km counter | FLuc ctr PMP22 | S16 F2sN tox cnf | PMP22 txn conf
Cc1cc(Nc2cccc(Cl)c2)nc2ccc(NC(=O)Cc3cccc(C(F)(F)F)c3)cc12 | -4.9% | u | 0.1% | -27.4% | u | u | x | x | x | x | x
Cn1cnc2c(F)c(Nc3ccc(Br)cc3F)c(C(=O)NOCCO)cc21 | x | 8.1% | x | x | x | x | x | x | x | x | x
CN(c1ccccc1)C(CNS(=O)(=O)c1ccccc1)c1ccccc1 (configuration not stated) | 39.0% | -7.0% | -11.7% | -1.2% | u | u | x | x | x | x | x
CCc1cc2c(cc1N1CCC(N3CCOCC3)CC1)C(C)(C)c1[nH]c3cc(C#N)ccc3c1C2=O | x | -3.4% | x | x | x | x | x | x | x | x | x
CCOc1cc(C(Nc2cc(C)ccn2)c2ccc3cccnc3c2O)ccc1OC (configuration not stated) | u | i | u | u | 10µM* | u | u | 17.2µM* | -1.5% | u | u
Cc1ccc(NC(=O)CSc2ncc3c(n2)-c2ccccc2N(C)S3(=O)=O)c(Cl)c1 | -10.5% | -8.5% | 1.6% | 15.4% | 6.45µM* | 6.0% | u | 3.7% | -3.5% | -14.9% | u
COc1cc(OC)cc(C(=O)Nc2cc(-c3nc4ccccc4[nH]3)ccc2C)c1 | 6.8% | i | -0.3% | -26.9% | -44.1% | -18.3% | x | x | x | x | x
NC1CCC(Nc2nc(Nc3ccc(C(=O)N4CCCCC4)cc3)c3ncn(-c4cccc(F)c4)c3n2)CC1 (configuration not stated) | x | -3.6% | x | x | x | x | x | x | x | x | x
CC(C)c1ccc(C2=CC(c3cccc(Cl)c3)n3ncnc3N2)cc1 (configuration not stated) | 8.1% | -17.3% | -0.9% | u | u | 6.6% | x | x | x | x | x
CCc1ccc2ncc(C(=O)c3ccc(C)c(C)c3)c(N3CCC(C(N)=O)CC3)c2c1 | 17.4% | i | -1.2% | -8.1% | 13.4µM* | u | 5.44µM* | 7.69µM* | -1.2% | -12.5% | u
Cc1ccnc(NC(c2cccc(O)c2)c2ccc3ccc(C)nc3c2O)c1 (configuration not stated) | -7.8% | -2.7% | u | -2.5% | u | -7.4% | x | x | x | x | x
Cc1ccc(NC(=O)CSc2nc3ccccc3nc2Cc2ccccc2)c(C)c1 | 4.1% | -2.9% | 0.0% | -3.1% | 9.46µM* | 6.3% | -4.0% | -2.7% | -1.2% | 16.6% | u
